84 compounds from PubChem BioAssay AID1259415 (National Center for Advancing Translational Sciences (NCATS), 2018) can be followed below.

Out of some 410,000 compounds screened, about 18,000 (4.4%) were called active. Another 7% or so got no clear call; they are omitted. This is one part of a sample in which actives are shown more often than they occur. Cut-off read from the data, not from the text of the source: active = activity change below about -60%; inconclusive = no clear call, values can overlap the other calls; inactive = above about -39%.
% is set by controls: 0 for no effect and ±100 for the full control effect.

A short description of the test: qHTS Assay for inhibitors of the human cytomegalovirus (HCMV). The settings on record: HFF cells, HCMV-luciferase reporter, 72 h; at 57.5 µM; stronger effect = lower value. The source says: NCGC Assay Overview: Infection with human cytomegalovirus (HCMV) continues to pose significant threats for pregnant women and immunocompromised hosts. HCMV causes serious morbidity and mortality in transplant recipients, and congenital HCMV is the leading infectious cause of mental retardation and deafness in children. In the 1990s, the annual costs associated with the disease burden of congenital CMV were estimated at around $2 billion. A HCMV vaccine is not available yet and HCMV therapies result in intolerable side effects and emergence of drug resistant viruses. […] Towards this goal we have developed and characterized a luciferase HCMV reporter that was initially used in 96 well plates and then optimized to 1536-well plates for utilization in screening of the MLSMR collection, the NGCG diversity collection and the NCGC Pharmaceutical Collection of approved and investigational drugs.
NCGC Assay Protocol Summary:
This is a cell-based assay for HCMV inhibition in HFFs cells. The screening used 2 compound doses and the HCMV-luciferase at MOI of 1 PFU/cell. Cells were treated and infected with HCMV. At 72 h post infection cell lysates were collected and luciferase activity was determined using the Glomax-Multi + Detection System (Promega, Madison, WI). Data were normalized to the controls for basal activity (buffer only) and known HCMV inhibitors Salinmoycin.
1536-well assay protocol for the assay:
(1) Add 3 ul CMV/HFF cell culture. 1000 cells/well in DMEM nirmal media.
(2) Incubate 16 hr at 37C.
(3) Add 23 nl control compound, 10uM of Salinomycin.
(4) Add 23 nl compounds in DMSO solution.
(5) Add 3 ul CMV suspension. Final 1 puf/ul, Virus stock 2000pfu/ul
(6) Incubate 72 hrs at 37C.
(7) Add 4 ul OneGlo Luc Reagent.
(8) Incubate 5 min at room temperature.
A general note: Quantitative high-throughput screening tests each substance at several concentrations.
Consider `COCCn1c(=S)[nH]c2cc(C(=O)NCCc3ccc(OC)c(OC)c3)ccc2c1=O`, for which the activity change, negative = inhibition was 29.3% (inactive).
To `CC(C)Oc1ccc(NC(=O)c2cc3ccccc3o2)cc1` belongs 84.8% (inactive).
Under `COc1cc(/C=C/c2ccc(/C=C/c3cc(OC)c(OC)c(OC)c3)cc2)cc(OC)c1OC` stands -35.4% (inactive).
With `COc1ccc(NC(=O)C2Cc3c(-c4cccc(NC(C)=O)c4)ccnc3O2)cc1OC` (centres undefined), the activity change, negative = inhibition is -67.8% (active).
Under `Cc1ccc(C)c(CN2C(=O)c3ccccc3S(=O)c3ccc(C(=O)N4CCOCC4)cc32)c1` (centres undefined) stands 9.82% (inactive); under `Cc1cc(C(=O)OCC(=O)Nc2c(F)cccc2F)c(C)n1C1CC1`, -2.16% (inactive); under `O=c1c2ccccc2nc(/C=C/c2ccco2)n1-c1ccccc1O`, -24% (inactive).
To `Cc1cc(OCCCC(=O)NCCN2C(=O)S/C(=C\c3cccnc3)C2=O)ccc1Cl` belongs -21.9% (inactive); to `FC(F)(F)c1cc(Nc2nc3ccccc3c3nncn23)ccc1Cl`, -13.6% (inactive).
Under `Cc1cccc(Cn2c(SCc3ccc(C(=O)N4CCC(C)CC4)cc3)nc3ccncc32)c1` stands -62.6% (active).
For `CCSc1nnc2c(n1)OC(c1ccc(OCC(=O)O)cc1)Nc1ccccc1-2` (centres undefined), the activity change, negative = inhibition is 33.3% (inactive).
To `COc1ccc(C(=O)NCC(c2ccc(N(C)C)cc2)N2CCc3ccccc32)c(OC)c1` (centres undefined) belongs -18.8% (inactive).
Under `Cc1oc2ccc(O)c(CN3CCC(C)CC3)c2c1C(=O)Nc1ccccc1` stands -68.4% (active).
Under `CCOC(=O)c1c(C)[nH]c(C)c1S(=O)(=O)N(C)CC(=O)N1CCN(c2ccccc2)CC1` stands -3.36% (inactive).
Regarding `COc1ccc(NC(=O)c2cc(=O)[nH]c3ccccc23)cc1S(=O)(=O)N1CCOCC1`, the activity change, negative = inhibition was 9.13% (inactive).
For `Cc1cccc(OCC(=O)Nc2ccc(C(=O)O)cc2NC(=O)COc2cccc(C)c2)c1`, the activity change, negative = inhibition is -3.05% (inactive).
Consider `Fc1ccc(-c2nc(Nc3cccc(Cl)c3)nc3c2COc2ccccc2-3)cc1`, for which the activity change, negative = inhibition was -30.5% (inactive).
For `CC(C)=C1N(S(=O)(=O)C(F)(F)F)CCC12CN(C)c1ccccc12` (centres undefined), the activity change, negative = inhibition is -18.4% (inactive).
To `Cc1ccc2oc3c(c(=O)c2c1)C(c1ccc(O)cc1)N(Cc1ccc2c(c1)OCO2)C3=O` (centres undefined) belongs -1.21% (inactive); to `COc1ccc(CN(Cc2ccco2)S(=O)(=O)c2ccc(S(=O)(=O)N3CCCC3)cc2)cc1`, -62% (active); to `CC(Cc1ccccc1)NCCC(c1ccccc1)c1ccccc1` (centres undefined), -91.4% (active).
As for `Cc1cc(C(=O)N2CCC(C(=O)O)CC2)c(C(F)(F)F)o1`, the activity change, negative = inhibition was 0.635% (inactive).
To `O=C(CSc1ncnc2scc(-c3ccccc3)c12)NCc1ccc2c(c1)OCO2` belongs -73.8% (active).
For `COc1ccc(NC(=O)/C(N=Nc2cccc(S(=O)(=O)Nc3ccc(SC(F)F)cc3)c2)=C(\C)O)cc1`, the activity change, negative = inhibition is -70.6% (active).
To `COc1ccc(-c2nc(CN3CCC(C(=O)NCCN(CC(C)C)CC(C)C)CC3)c(C)o2)cc1OC` belongs -0.431% (inactive).
As for `Cc1cc(C)cc(Nc2ncnc3onc(-c4ccc(F)cc4)c23)c1`, the activity change, negative = inhibition was -23.4% (inactive).
To `CN1CCN(Cc2ccc(OC(F)(F)F)cc2)CC1` belongs -3.19% (inactive); to `Cc1ccc(Cc2cnc(NC(=O)/C(C#N)=C/c3ccc(-c4cccc([N+](=O)[O-])c4)o3)s2)cc1`, -61.6% (active); to `COCC1CCCCN1C(=O)c1cc(COc2ccc(C)c(C)c2)on1` (centres undefined), 50.2% (inactive).
On to `CCNC(=O)C1(C)CCCN1C(=O)c1ccc(N(C)C)cc1` (centres undefined), for which the activity change, negative = inhibition was -8.81% (inactive).
In the case of `Cc1ccccc1NC(=O)CN1C(=O)C(C)(C)c2ccccc21`, the activity change, negative = inhibition was -4.1% (inactive).
For the compound `CN(C)CCOC(=O)C(c1ccccc1)C1(O)CCCC1` (centres undefined), the activity change, negative = inhibition was 31.9% (inactive).
Under `NC(=O)c1ccc(NC(=O)COC(=O)c2c3c(nc4ccccc24)/C(=C\c2ccc4c(c2)OCO4)CCC3)cc1` stands -90.6% (active).
To `O=C1OCC2=C1C(c1ccc(Cl)cc1)c1cc3c(cc1O2)OCO3` (centres undefined) belongs 37.6% (inactive).
With `O=S(=O)(Nc1ccc2nc(-c3ccco3)[nH]c2c1)c1ccccc1`, the activity change, negative = inhibition is 16.8% (inactive).
To `CN(CCNC(=O)c1cc2c(-c3ccccc3F)nn(C)c2s1)C1CCCCC1` belongs -6.98% (inactive); to `O=C(C[C@H]1C/C=C\C[C@@H](NC(=O)OCC2c3ccccc3-c3ccccc32)C(=O)O[C@@H](c2ccccc2)CNC1=O)N[C@H](CO)Cc1ccccc1`, -86.9% (active).
Under `COc1ccc(Cl)cc1NC(=O)Cn1nc(-c2ccc(C)cc2)n(C)c1=S` stands 3.99% (inactive).
In the case of `O=C(CN1CCSCC1)N/N=C/c1ccc(F)cc1F`, the activity change, negative = inhibition was -10.6% (inactive).
In the case of `Cn1ccnc1SCC(=O)Nc1ccc2c(c1)OCCO2`, the activity change, negative = inhibition is 147% (inactive).
Under `CCOc1ccc(CNC(=O)c2ccc(CS(=O)c3ccccc3)o2)cc1` (centres undefined) stands -3.55% (inactive); under `COc1ccc(Cl)cc1CSc1ncn[nH]1`, -63.2% (active).
`CCS(=O)(=O)c1ccc2c(c1)N(S(=O)(=O)c1ccccc1)CC(C(=O)O)O2` (centres undefined): the activity change, negative = inhibition is 4.24% (inactive).
As for `COc1ccc2c(c1)c(N1CCCC1=O)c(C(=O)Nc1ccccc1C(F)(F)F)n2C`, the activity change, negative = inhibition was -24.2% (inactive).
To `COc1ccc(-c2onc(C)c2C)cc1S(=O)(=O)NCC1CCN(Cc2cccc(F)c2)CC1` belongs 0% (inactive); to `O=c1c2ccccc2nc2n1C(CSCc1ccccc1)CS2` (centres undefined), -74.9% (active); to `O=C(NC1CCCCC1)c1ccc(Cn2c(SCc3ccccc3)nc3cccnc32)cc1`, 13.4% (inactive).
To `Cn1ccc2cc(S(=O)(=O)N3CCCC(C(=O)NCc4ccccc4F)C3)ccc21` (centres undefined) belongs -1.65% (inactive); to `Cc1noc(C)c1C(=O)NC(C)c1ccc2c(c1)OCO2` (centres undefined), 59.8% (inactive); to `O=C(CCOc1ccccc1)N(Cc1cccnc1)c1nc2ccc(Cl)cc2s1`, -5.41% (inactive).
Take `CN(c1ccccc1)S(=O)(=O)c1cc(C(=O)N2CCN(c3ncccn3)CC2)ccc1Cl`: the activity change, negative = inhibition was -61.7% (active).
To `Cc1cccc(OCCSc2nc3ccc(NC(=O)COc4ccccc4C)cc3s2)c1` belongs -12.2% (inactive).
Under `COc1cc(OC)cc(C(=O)NCCc2csc3nc(-c4ccccc4F)nn23)c1` stands -6.5% (inactive).
Under `CN(C)S(=O)(=O)c1ccc(N2CCCC2=O)c([N+](=O)[O-])c1` stands -23.4% (inactive); under `Cc1oc2ccc(O)c(CN3CCCCC3)c2c1C(=O)Nc1cccc(C(F)(F)F)c1`, -76.5% (active).
For `Cc1ccc(Nc2nc(CSc3nnc(-c4ccncc4)n3-c3ccccc3C)cs2)cc1`, the activity change, negative = inhibition was -86.5% (active).
To `C[C@H]1Cn2cnc(C(=O)N[C@H](C)c3ccccc3)c2C(=O)N1` belongs -3.07% (inactive); to `CCOc1ccc(NC(=O)CCC(=O)N2CC(C)Oc3ccc(C)cc32)cc1` (centres undefined), -10.3% (inactive).
Under `CCOc1ccc(CNC(=O)c2cc(=O)[nH]c3ccc(S(=O)(=O)N4CCCCC4)cc23)cc1` stands 66.7% (inactive); under `COc1ccccc1N1CCN(CCCNC(=O)c2cnn(-c3ccccc3Cl)c2C2CCN(C(=O)OC(C)(C)C)CC2)CC1`, -12.2% (inactive).
As to `Cc1ccc(S(=O)(=O)N2CCCCC2)cc1NC(=O)[C@@H]1CCCN1C(=O)c1cccs1`, the activity change, negative = inhibition was 0% (inactive).
Under `CCOc1cccc(CC(=O)N2CCc3c([nH]c4ccccc34)C2c2ccc(OC)cc2)c1OCC` (centres undefined) stands 31.4% (inactive).
With `COc1ccc(NC(=O)c2sc(=O)n(Cc3ccc(S(=O)(=O)N(C)C)cc3)c2C)cc1`, the activity change, negative = inhibition is -0.573% (inactive).
To `Cc1ccc(C)n1-c1nnc(N2CCC(C(=O)NCc3ccccc3Cl)CC2)s1` belongs -16.5% (inactive).
In the case of `CCOc1ccc(CNC(=O)c2ccc3c(c2)nnn3C2CCCC2)cc1`, the activity change, negative = inhibition was 27.9% (inactive).
On to `CCCNC(=O)C1(C)CCCN(Cc2cccc(C(F)(F)F)c2)C1` (centres undefined), for which the activity change, negative = inhibition was -32.6% (inactive).
Take `CCOC(=O)c1ccc(CSc2nnc3cc(C)c4ccccc4n23)cc1`: the activity change, negative = inhibition was 0.725% (inactive).
Under `Cc1nc(NC(=O)C2CCCCC2)sc1C` stands 62.5% (inactive); under `Cc1nnc(SCC(=O)Nc2cccc(N)c2)n1-c1ccccc1`, 5.74% (inactive); under `Cc1c(NC(=O)CN2C(=O)C(=O)N(Cc3ccccc3)C2=O)c(=O)n(-c2ccccc2)n1C`, -22.2% (inactive).
To `CCOC(=O)c1c(C)[nH]c2c1-c1ccccc1C(=O)C2=O` belongs -99.7% (active); to `COc1ccc(NC(=O)CCN2CCN(CCO)CC2)cc1`, 0.59% (inactive).
`CN1C(=O)CC[C@@H](S(=O)(=O)c2ccccc2)[C@@H]1c1ccccc1`: the activity change, negative = inhibition is 9.42% (inactive).
Turning to `CCc1ccc(NC(=O)c2nn(-c3ccc(C)cc3)c(=O)n(C)c2=O)cc1`, the activity change, negative = inhibition was -12.5% (inactive).
On to `CCC(=O)Nc1ccc(C)cc1-c1nc2ccccc2n(Cc2ccccc2)c1=O`, for which the activity change, negative = inhibition was 13.6% (inactive).
Regarding `COc1ccc(Cn2c(C(=O)O)c(CNCCc3cccs3)c3ccc(OC)cc32)cc1`, the activity change, negative = inhibition was -4.9% (inactive).
To `Cc1cc(C)n(CC(C)NCc2c(C(=O)N3CCOCC3)nc3c(C)cccn23)n1` (centres undefined) belongs 16% (inactive); to `O=C(NCCc1ccc(Cl)cc1)c1ccc2nc(CCc3ccccc3)oc2c1`, 44.3% (inactive).
As for `CC(=CCOc1ccc2ccc(=O)oc2c1)C1=CC(=O)C(C)(C)O1`, the activity change, negative = inhibition was -76.5% (active).
Under `Cc1nnsc1C(=O)N/N=C/c1cccc(C(F)(F)F)c1` stands -22.9% (inactive).
To `Cc1cccc(Cn2c(=O)n(CCC(=O)NCCc3ccc(Cl)cc3)c(=O)c3sccc32)c1` belongs -10.1% (inactive); to `N#CCCN(CCC#N)c1nnc(-c2ccccc2)s1`, 3.02% (inactive); to `CCC(=O)N(Cc1cc2ccccc2[nH]c1=O)c1ccc(OC)cc1`, 18.3% (inactive).
Consider `CCOc1ccc(Nc2oc(/C=C/c3ccc(F)cc3)nc2C#N)cc1`, for which the activity change, negative = inhibition is 11.4% (inactive).
